# TWEAK Fn14 block: blocks TWEAK-Fn14 interaction in a reporter cell assay; AID 1159606; inhibition, % at 10 µM; TWEAK-stimulated Fn14 reporter cells, luciferase luminescence, 8 h; 360,000 tested, 2% active; in the data active means inhibition above about 50%
# Peg3 prom inh: reduces Peg3 promoter-driven luciferase expression in HeLa | HeLa PEG-Prom luciferase reporter, luminescence, overnight | inhibition, % at 20 µM | 360,000 tested, 1.7% active | AID 588405;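 active means inhibition of at least 50% at 20 µM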
# TROY NFkB inh: TROY signaling inhibition | 360,000 tested, 0.98% active | Q293 LMP1-TROYcd NF-kB luciferase reporter, 4 h | inhibition, % at 10 µM;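 active means compounds whose plate-normalised and pattern-corrected inhibition of the luciferase reporter signal at the single screening dose is 50% or more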
# KKLEB cytotox: CF airway cell cytotoxicity counter-screen. KKLEB CF airway cells viability, ATPlite luminescence, overnight; active compounds read low; cells stimulated with P. aeruginosa culture filtrate. activity change (cytotoxicity), % at 5 µM. 360,000 tested, 0.36% active;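 active means corrected activity change at or below -50% at 5 µM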
# HIF-2a inh: blocks HIF-2a reporter activity | 786-0 RCC cells HIF-2a reporter, luciferase luminescence, overnight | inhibition, % at 18.8 µM | 360,000 tested, 0.72% active | AID 624352;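 active means inhibition of the luminescence signal of 40% or more relative to plate controls, in a single-dose primary screen at 18.75 µM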
# CF NFkB block: blocks PAF-induced NF-kB reporter in cystic fibrosis cells | KKLEB NF-kB-GFP reporter, GFP fluorescence overnight | inhibition, % at 5 µM | 360,000 tested, 0.86% active;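 active means at least 50% inhibition at 5 µM, scaled per plate between neutral and stimulator controls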;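 further: PAF is a Pseudomonas aeruginosa culture filtrate used as stimulus; plate controls were PAF-stimulated DMSO wells for no effect and unstimulated DMSO wells for full effect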
# * marks the source's active call; other numbers are inactive results; · = no result given. The list is not random: actives were taken first. Their share in the collection is about 4%.
SMILES,TWEAK Fn14 block,Peg3 prom inh,TROY NFkB inh,KKLEB cytotox,HIF-2a inh,CF NFkB block
Oc1cccc(C(O)CNCc2ccc(OCc3ccc(Cl)cc3Cl)cc2)c1 (configuration not stated),-15.9,92.7*,11.5,-16.2,0.1,-6.3
COc1cc(NC(=O)CSc2nc(C3CC3)nc3ccccc23)cc(OC)c1,-3.6,98.7*,14.5,-32.1,15.9,41.7
Cc1ccc(N(C)C(=O)C2CCCN2S(=O)(=O)c2ccc3c(c2)n(C)c(=O)c(=O)n3C)cc1 (configuration not stated),65.6*,6.3,-5.4,1.8,10.8,-4.0
CC(C)N(CC(=O)Nc1ccc(Cl)cc1C(F)(F)F)C(=O)CCl,63.5*,64.9*,-5.4,-19.9,18.2,2.3
COc1ccc(CNC(=S)Nc2ccc(Br)cc2)cc1,64.3*,-3.3,21.4,-5.8,-1.0,16.3
CCOc1cc(N2CCOCC2)c(OCC)cc1NC(=O)c1nn(CC)c(=O)c2ccccc12,20.3,60.5*,-6.8,-13.1,-17.8,18.5
Cc1ccc2[nH]cc(C(=O)CN3CCC4(CC3)OCCO4)c2c1,50.7*,-14.0,-12.1,0.2,-26.2,-3.0
CCNC(=S)N/N=C1\C(=O)c2cccc3cccc1c23,-27.4,-1.3,-33.7,3.7,2.7,-27.6
CCN(CC)CCNC(=O)c1cc2c(s1)-c1ccccc1SC2,-35.6,42.1,-30.4,-2.8,-43.0,15.1
COC(C(=O)Nc1ccc(C(N)=O)cc1)c1ccccc1 (configuration not stated),0.4,4.3,2.4,-11.9,13.2,2.3
C=CCN1C=CC(=C/C=C(/C#N)C(=O)OCC)C=C1,50.5*,-97.0,-21.9,6.9,-50.6,-1.9
c1ccc2sc(-c3ccc4c(c3)OCO4)nc2c1,74.2*,-61.9,10.8,-23.9,-56.7,-22.7
O=C(Cn1nc(C(=O)O)c2ccccc2c1=O)Nc1cc(Cl)ccc1-n1cncn1,8.7,-2.4,13.7,-8.2,5.0,10.0
O=C(N=Nc1c(O)[nH]c2ccc(Br)cc12)c1ccco1,-45.0,-119.4,-75.9,21.0,-135.5,-235.5
N#Cc1cccc(NC(=O)COC(=O)c2ccccc2Sc2ccccc2C#N)c1,13.8,-101.6,12.0,0.7,-119.6,-9.2
CCN(CC)CCNCC(=O)N1c2ccccc2CCc2ccc(NC(=O)OC)cc21,105.0*,-0.3,-3.9,0.6,9.0,-14.3
O=C(O)c1cccc(NC(=O)c2cc(NC(=O)c3ccccc3)cc(NC(=O)c3ccccc3)c2)c1,25.6,17.1,-9.9,12.6,15.6,-5.2
CCN1C(=O)[C@@H]2[C@@H](c3ccc(SC4CCCCC4)cc3)N3CCCC[C@@]3(C(=O)OC)[C@@H]2C1=O,61.4*,4.1,63.1*,-5.8,39.0,17.6
COc1ccc(C2CC(c3ccccc3)=NN2C(=O)COC(=O)c2ccc(Cl)nc2)cc1 (configuration not stated),-64.8,-68.5,-109.6,-5.1,-66.5,2.0
CC(C)(CN=C1NS(=O)(=O)c2ccccc21)CNC(=O)c1ccccc1,11.2,-2.5,7.8,16.4,27.4,-12.0
CC(C)CC1NC(=O)N(CC(=O)N2c3ccccc3NC(=O)C2(C)C)C1=O (configuration not stated),-29.9,11.1,0.5,6.5,20.0,16.8
O=C(N[C@@H]1C/C=C\C[C@H](CC(=O)N(CCO)Cc2ccccc2)C(=O)NC[C@@H](c2ccccc2)OC1=O)OCC1c2ccccc2-c2ccccc21,17.9,42.4,0.9,-6.4,8.0,-5.0
O=C(CCN1C(=O)/C(=C/c2ccccc2F)SC1=S)N[C@@H](CO)Cc1ccccc1,22.1,68.2*,0.6,-0.8,8.1,16.1
N#Cc1c(Sc2ncc(C(F)(F)F)cc2Cl)nsc1C/C=N\OCc1ccccc1Br,66.7*,4.6,·,15.2,4.7,-20.2
COC(=O)C(Oc1ccc2c(-c3ccc(OC)cc3)cc(=O)oc2c1)c1ccccc1 (configuration not stated),-12.6,20.3,13.9,-7.7,24.3,16.3
O=C1c2ccccc2NC(c2cnc3ccccc3n2)N1O (configuration not stated),73.8*,-108.5,26.0,-8.2,-74.0,-22.4
CCOc1ccc(CCNC(=O)COC(=O)COc2ccc(C(C)=O)cc2)cc1OCC,-8.2,6.2,-5.4,7.3,2.1,-25.4
O=C(O)c1cc(N/N=C/c2ccc(-c3ccccc3)cc2)ccc1Cl,-26.5,-178.7,-29.4,19.2,-130.8,-3.7
Cc1sc(-c2ccccn2)nc1OC(=O)c1ccc(Cl)cc1,28.4,9.8,58.4*,-6.2,9.5,9.4

# Screens: PubChem BioAssay, Sanford-Burnham Center for Chemical Genomics
